Data reported in ChEMBL document CHEMBL3988442, “University of Dundee, Small-Polar-MMV Screening Library” (2021).
Screen size: about 53,000 compounds; about 900 (1.7%) showed an effect of 50% or more. This is one part of a sample in which strong results are shown more often than they occur.

The compounds below were run on Mycobacterium tuberculosis (assay: Cornell - Phenotypic assay to identify agents that inhibit growth of Mycobacterium tuberculosis). Conditions: 10 mM as filed; unlikely as a test dose.
Type: functional
Parameters: scale not given: direction of the effect not stated beside the values

| Compound | Percent Effect [%] |
| --- | --- |
| COc1ccc(CN(C)C(=O)NCc2c(C)cc(C)nc2OC)cc1 | -10.68 |
| Cc1nonc1CNC(=O)C(C)Oc1ccccc1F (configuration not stated) | 47.11 |
| CC(=O)N1CCN(C(C)c2nnc(CC(C)C)o2)CC1 (configuration not stated) | 3.173 |
| COc1cccc(C(=O)Nc2n[nH]c(C3CCCO3)n2)c1 (configuration not stated) | 12.47 |
| COc1ccc(CNC(=O)C(NC(=O)Cc2ccccc2)C(C)C)cn1 (configuration not stated) | -38.43 |
| CCOC(=O)CCC(=O)N1CCC(CSCc2ccco2)CC1 | 59.48 |
| COc1ccc(-n2cnc(Cl)c2CO)cc1 | 11.93 |
| CS(=O)(=O)CCCC(=O)Nc1cc(-c2cccc(F)c2F)n[nH]1 | -2.681 |
| CCOCC(=O)N1CCCn2c(nnc2Cn2cccc2)C1 | -5.462 |
| Cc1ccc(N2N=C(C(=O)NCC3CC3)S(=O)(=O)c3cccnc32)cc1 | 11.26 |
| Cc1cc(-c2ccc(=O)n(CCNC(=O)C3CC3)n2)c(C)o1 | 55.53 |
| CN1CCC2(CC1)C(=O)N(CC1CC1)c1ccccc12.O=C(O)C(F)(F)F | 8.295 |
| CCC(CO)NCc1ccc(-c2ccc(Cl)cc2)o1.Cl (configuration not stated) | 16.24 |
| COCCNC(=O)CSCc1nc(O)c2cc(C(C)C)sc2n1 | -18.87 |
| Cc1cc(C)cc(OCCCn2nc3ccccn3c2=O)c1 | 34.72 |
| CC(C)C[C@@H]1N[C@H](C(=O)NCC2CC2)Cc2c[nH]c3cccc1c23 | 40.17 |
| CNC(=O)[C@H]1C[C@@H]2CN(C(=O)c3ccc(C)o3)C[C@@H]2N1S(C)(=O)=O | 18.79 |
| Cc1ccc(NC(=O)CNc2cccc(C(N)=O)c2C)c(C)c1 | -29.06 |
| Cn1ccnc1CN1CCCC(Cc2ccnc3ccncc23)CC1.O=CO (configuration not stated) | 25.28 |
| O=C(Cc1cccc(Cl)c1)N[C@@H]1CCNC[C@H]1O | 2.906 |
| Cc1ccc(C2(CN3CCN(Cc4cncn4C)CC3)CC2)cc1.Cl | -21.08 |
| Cc1cnc(NC(=O)N2CCCC2)s1 | 13.69 |
| CCC1CCCCN1C(=O)Cn1nc(-c2cc(C)oc2C)cc(N)c1=O (configuration not stated) | 52.47 |

| Compound | Percent Effect [%] |
| --- | --- |
| CC(C)CCc1n[nH]c(C(=O)O)c1Cl | -0.9753 |
| O=C(c1cc[nH]n1)N1CCc2c(nc(N3CCCCC3)[nH]c2=O)C1 | 11.2 |
| CC(=O)N1CCN(c2cc(CCNC(=O)C(C)C)nc(C3CC3)n2)CC1 | -12.23 |
| Cc1nccn1-c1nccnc1C1CCCN(C2CCCC2)C1 (configuration not stated) | -26.29 |
| CC(C)n1ccc(-c2cc(C(=O)N3CCN(C)CC3)c3ccccn23)n1.O=C(O)C(F)(F)F | -46.58 |
| Cc1cc(-c2cnc(NCc3ccccn3)nc2C(C)C)on1 | 76.78 |
| Cc1cc(C)n(CC2CCCN2C(=O)c2ccc3nnc(C)n3c2)n1 (configuration not stated) | 12.74 |
| CC(=O)N[C@H]1CN(S(=O)(=O)N(C)Cc2ccccc2)C[C@@H]1C1CC1 | 14.84 |
| COc1cc(CNCc2c(C)nn(CC(C)C)c2N(C)C)ccn1 | -17.24 |
| CC(C)CN1C[C@H]2C[C@H](C(=O)Nc3cccnc3)[C@@H](C1)O2 | 6.477 |
| CC1Cc2ccccc2N1Cc1occc1C(=O)NCC(=O)N(C)C (configuration not stated) | 0.4209 |
| Cc1nnsc1C(=O)NCc1nn(C2CCCC2)c2c1CCCC2 | 22.48 |
| COCCCN1C(=O)CC(N2CCN(c3ccc(F)cc3)CC2)C1=O (configuration not stated) | 4.554 |
| N#Cc1ncn(Cc2c(F)cccc2Cl)n1 | 3.788 |
| CC(=O)N1CCC(C(=O)NC2CCc3nccn3C2)CC1 (configuration not stated) | -4.558 |
| CC1N(c2cnn(C)c2)C(=O)COC12CCN(Cc1ccco1)CC2.O=C(O)C(F)(F)F (configuration not stated) | 2.626 |
| O=C(COc1ccc2c(c1)CCC2)N1CCCC1c1ccc[nH]1 (configuration not stated) | 107.5 |
| N#Cc1c(Cl)nsc1NCc1ccc(N2CCCC(C(N)=O)C2)cc1 (configuration not stated) | 80.86 |
| CN(Cc1ccc(F)cc1)CC1(O)CCN(C(=O)c2ccccn2)C1 (configuration not stated) | 17.87 |
| Cc1nnc2n1CCN(C(=O)c1cc(C)n(-c3ccccc3)c1C)C2 | -35.93 |
| CCCC(=O)NCCc1cc(NC)nc(-c2ccccn2)n1 | 8.218 |
| CS(=O)(=O)N1CCCC(C(=O)Nc2cnn(Cc3ccc(Cl)cc3)c2)C1 (configuration not stated) | 6.456 |
| Cc1nc(C)c(C(C)NCc2c(C(C)C)nn(C)c2N(C)C)s1 (configuration not stated) | 21.22 |

| Compound | Percent Effect [%] |
| --- | --- |
| CSCCC(NC(N)=O)C(=O)NCc1c(C)nn(-c2ccccc2)c1C (configuration not stated) | -4.034 |
| COc1ccc(C(C)NCCc2ccc(NC(C)=O)cc2)cc1F (configuration not stated) | -10.02 |
| CC(Oc1ccccc1C(F)(F)F)C(=O)NS(=O)(=O)C(C)C (configuration not stated) | 54.22 |
| C[C@@H]1CN(C2CCN(c3ccccc3F)CC2)C[C@]1(C)O | -0.763 |
| N#Cc1cccnc1NCc1ccc(S(=O)(=O)NCC2CCCO2)cc1 (configuration not stated) | -11.22 |
| CC(CCc1ccco1)NC(=O)Nc1cc(C(F)(F)F)c[nH]c1=O (configuration not stated) | 102.9 |
| CC(C)c1cc(N2CCC(N)CC2)n2nccc2n1 | 24.37 |
| NC(=O)C(NC(=O)COC1CCCCC1)c1ccccc1 (configuration not stated) | 22.67 |
| O=C1[C@H]2CCCC[C@H]2C(=O)N1c1cnn(Cc2cccc(F)c2)c1 | 24.19 |
| Nc1ncc(-c2ccc(NC(=O)[C@@H]3CCCCN3)cc2)cn1 | -8.73 |
| COc1cccc2c1OCC(Cc1ccc(N)nc1C)C2 (configuration not stated) | 28.19 |
| Cc1cnc(-c2nc(O)c3c(n2)CN(C(=O)CC2CCCC2)CC3)cn1 | 2.725 |
| CC(C)NC(=O)C(NC(=O)N1CCN(c2ccc(Cl)cc2)CC1)C(C)C (configuration not stated) | 76.86 |
| NC(=O)C1CN(C(=O)Nc2ccccc2SC2CCCC2)CCO1 (configuration not stated) | 18.89 |
| Cc1cnc(CN(C)C2CCN(Cc3sc(C)nc3C)C2)o1 (configuration not stated) | -24.44 |
| CCN1CCN(c2ccc(NC(C)c3nc(C(C)C)no3)c(C)c2)CC1 (configuration not stated) | 73.38 |
| CCn1cnnc1CNC(=O)c1cc(Cl)ccc1I | 10.82 |
| CCc1ccc(C(=O)NCC2CCCN2CC)o1 (configuration not stated) | 3.045 |
| CC(=O)NCC1CCN(c2ccnc3ccc(Br)cc23)CC1 | 9.267 |
| Cc1cc(NC(=O)c2nc(N3CCCC3)ncc2Cl)nc(C(C)C)n1 | 24.2 |
| O=C(CCn1c(=O)oc2ccccc21)NCC(O)c1ccccc1 (configuration not stated) | -6.039 |
| CNCC(=O)N1CCC(c2cccc(Oc3ccccc3)n2)CC1 | 5.467 |
| COC(=O)c1ccc(Cn2cnc(C#N)n2)cc1 | 33.09 |

| Compound | Percent Effect [%] |
| --- | --- |
| CN(Cc1c(F)cccc1Cl)C(=O)Cn1cnc(C#N)n1 | 14.48 |
| Cc1ccc(CSc2nc(N)cc(NCCS(=O)(=O)N(C)C)n2)cc1 | 52.28 |
| COC(=O)[C@]12CNC[C@H]1CN(Cc1nc(C)c[nH]1)C2 | -13.35 |
| OC1=C2C(=Nc3n[nH]c(O)c3C2c2ccco2)CCC1 (configuration not stated) | 27.79 |
| Cc1nonc1NC(=O)CCn1cc(Br)ccc1=O | 6.093 |
| O=C(O)C(F)(F)F.O=C1Nc2ccccc2C12CCN(Cc1nccs1)CC2 | -8.416 |
| CCc1nc(C(=O)N(CC)CC(=O)N(C)C)nn1-c1ccccc1Cl | 10.69 |
| CC(=O)NCCC1CCCCN1S(=O)(=O)c1cccc(Cl)c1 (configuration not stated) | -47.8 |
| O=C(O)C(F)(F)F.O=C(O)C(F)(F)F.c1cncc(OC[C@@]23CCC[C@@H]2CN(CC2CCOCC2)C3)c1 | -8.459 |
| Cn1cc(NC(=O)N2CCC(c3ccccc3)CC2)ccc1=O | 23.03 |
| CCn1c(CN(C)Cc2cnc(C)s2)nc2c(F)cccc21 | 21.09 |
| COc1cccc(N2CCN(Cc3ccc4[nH]ccc4c3)CC2=O)c1 | 56.6 |
| Cc1cccc(C)c1NC(=O)CC(CN1CCN(C)CC1)C(=O)O (configuration not stated) | 68.43 |
| Cc1cc(C)c2[nH]c(=O)c(CN3CCCC4(C3)CN(C)C(=O)O4)cc2c1 (configuration not stated) | 65.13 |
| Cl.Cn1cncc1CN1CCc2nc3sccc3c(=O)n2CC1 | 43.45 |
| CC(NC(=O)c1cc(-c2cccc(Cl)c2)no1)C(=O)N1CCCC1 (configuration not stated) | 1.351 |
| COC(=O)N1CCC(Nc2ccc(Cl)c(C#N)n2)C1 (configuration not stated) | 21.5 |
| CC(C)(C)C(=O)NS(=O)(=O)c1ccc(F)cc1C(F)(F)F | 31.3 |
| COCCN1CCCC(c2nc(C)n3c(C)c(C)sc23)C1 (configuration not stated) | 6.759 |
| COc1ccc(-c2cc(C(=O)N3N=C(C)CC3(O)C(F)(F)F)[nH]n2)cc1 (configuration not stated) | -4.762 |
| Cc1ccc(-c2cc(CN3CCCC(Cn4cncn4)C3)on2)cc1 (configuration not stated) | 8.833 |
| CNc1ccc(C2CN(c3cc(C)ncn3)CCO2)nc1 (configuration not stated) | 34.11 |
| CSc1sc2c(O)cc(=O)[nH]c2c1C(N)=O | 28.59 |

| Compound | Percent Effect [%] |
| --- | --- |
| CN1CCC(Nc2ccc(Cl)cc2OCC(F)(F)F)C1=O (configuration not stated) | 4.127 |
| CC(C)Oc1ccccc1C1CC(=O)Nc2nc(N3CCOCC3)sc21 (configuration not stated) | 106.3 |
| Cc1nn(C(C)C)c2cnn(CC(=O)N3CCSCC3)c12 | -7.998 |
| Cc1cc(NS(=O)(=O)c2ccccc2F)ccc1-n1cccc1C(=O)O | 63.88 |
| COc1ccc(C2CNCCN2C(=O)c2cccc3cccnc23)cc1 (configuration not stated) | -23.3 |
| Cc1ccc(S(=O)(=O)NCCc2ccoc2)s1 | 103.3 |
| Cc1cnc(-c2nc(NC3CCCC3)ncc2-c2onc(C)c2C)cn1 | 7.273 |
| Cc1noc(C)c1CNC(=O)Nc1ccc(N2CCOC(C)C2)cc1 (configuration not stated) | 103.9 |
| CC(C)Nc1nc(N2CCCC2)nc2c1CN(C(C)C)CC2 | 61.73 |
| CCC(c1ccccc1)S(=O)(=O)CCO (configuration not stated) | -20.37 |
| CC(c1nccs1)N(C)S(=O)(=O)NCc1ccccc1 (configuration not stated) | -14.93 |
| Cc1cc(CNC(=O)NC(C)c2ccc(N3CCOCC3)cc2)no1 (configuration not stated) | -27.63 |
| OC[C@H]1CCCN1c1nccc(-c2c[nH]nc2C2CCCCC2)n1 | 4.191 |
| Cc1noc(NC(=O)c2ccc(C)c(F)c2)n1 | 108.6 |
| CC(C)n1nccc1CN1Cc2nccn2CC1c1ccccc1 (configuration not stated) | 55.64 |
| COc1ccccc1NCC(=O)NCc1scnc1C | 3.418 |
| CC(C)Cn1ccnc1CNC(=O)N1CCCC1CN1CCOCC1 (configuration not stated) | 7.761 |
| CN(CC(=O)NC(Cc1ccsc1)c1cccnc1)Cc1ccccn1.Cl (configuration not stated) | -48.97 |
| Cc1nn(C)cc1C(=O)N1CCC(C(=O)c2nc3ccccc3s2)CC1 | 26.37 |
| OCCn1nccc1C1CCN(CCOc2ccccc2)CC1 | -26.3 |
